Sampled rows, rich in hits. Any-hit rate of the full collection: about 4.1%.
Mtb FBA inh: Mtb FBA enzyme inhibitors, primary screen, biochemical, fluorescence, strain H37Rv; 360,000 tested, 2.3% active; purified M. tuberculosis FBA, fluorescence read-out; inhibition, % at 1 µM; Fructose-bisphosphate aldolase (Mycobacterium tuberculosis (strain ATCC 25618 / H37Rv)), …;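 further: 0% = vehicle and 100% = reference inhibitor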
GDH-TPI counter-1: GDH-TPI coupling enzyme inhibitors, primary screen, artefact control for M. tuberculosis FBA inhibitor project, biochemical, absorbance, full deck; GDH-TPI coupled enzyme counterscreen, NADH absorbance; inhibition, % at 4.8 µM; 360,000 tested, 1.2% active; AID 588335, 2011; in the data active means inhibition above about 30%;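 further: 0% = DMSO wells and 100% = wells lacking the enzyme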
Rv3671c protease: Rv3671c serine protease inhibitors, primary screen, biochemical, fluorescence polarization, M. tuberculosis H37Rv. AID 2606, 2010. inhibition, % at 5.96 µM. 320,000 tested, 0.048% active; in the data active means inhibition above about 38%;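 further: extracellular domain of Rv3671c used as enzyme; 0% = enzyme with DMSO and 100% = no enzyme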
Target sequence (P9WHR9 whole entry, looked up, the tested form may be a part): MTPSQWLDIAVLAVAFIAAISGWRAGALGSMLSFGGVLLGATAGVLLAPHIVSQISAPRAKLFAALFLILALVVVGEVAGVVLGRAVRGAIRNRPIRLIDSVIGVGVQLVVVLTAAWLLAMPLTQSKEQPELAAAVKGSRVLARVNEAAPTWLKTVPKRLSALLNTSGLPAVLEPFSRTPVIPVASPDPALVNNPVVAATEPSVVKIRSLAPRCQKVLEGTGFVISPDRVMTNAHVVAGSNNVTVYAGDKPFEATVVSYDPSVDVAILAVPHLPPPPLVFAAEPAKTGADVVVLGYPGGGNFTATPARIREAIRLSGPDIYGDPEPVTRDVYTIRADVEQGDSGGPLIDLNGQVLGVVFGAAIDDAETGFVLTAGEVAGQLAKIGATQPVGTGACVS
RecA splice inh: Mtb RecA intein splicing inhibitors, primary screen, biochemical, fluorescence, HTS | Protein RecA (Mycobacterium tuberculosis (strain ATCC 25618 / H37Rv)), P9WHJ3 | cell-free RecA intein splicing | inhibition, % (no concentration beside the values) | 290,000 tested, 0.75% active | AID 2221, 2009; in the data active means inhibition above about 30%; inconclusive means no clear call, values can overlap the other calls;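 further: 0% = vehicle wells and 100% = reference inhibitor control wells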
Vc quorum ag: inducers of Vibrio cholerae quorum light production without autoinducers, primary screen, BH1578 luxS cqsA deficient, single point. V. cholerae BH1578 lux reporter, luminescence, 6 h. activation, % at 18.7 µM. 350,000 tested, 0.16% active. AID 588436, 2011; in the data active means activation mostly above about 9.7%, no sharp cut-off; inconclusive means no clear call, values can overlap the other calls; inactive means mostly below about 3.7%
Mtb UGM inh: M. tuberculosis UGM enzyme inhibitors, primary screen, biochemical, fluorescence polarization, single point. AID 504406, 2011. 320,000 tested, 0.06% active. purified UGM, fluorescence polarization probe displacement. inhibition, % at 10 µM; in the data active means inhibition above about 10%, passing the limit was not always enough; inconclusive means no clear call, values can overlap the other calls
Mtb FBA confirm: M. tuberculosis aldolase blockers, biochemical, fluorescence, strain H37Rv, confirmation | shares compounds with Mtb FBA inh | purified M. tuberculosis FBA, fluorescence read-out | inhibition, % at 1 µM | 5,600 tested, 78% active | AID 651616, 2012;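 further: 0% = vehicle wells and 100% = reference inhibitor wells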
GDH-TPI counter-2: GDH-TPI coupling enzyme inhibitors, artefact control for M. tuberculosis FBA inhibitor project, biochemical, fluorescence, high throughput; shares compounds with Mtb FBA inh; GDH-TPI coupled enzyme counterscreen; inhibition, % at 1 µM; 5,600 tested, 81% active; in the data active means inhibition above about 10%
* marks the source's active call; other numbers are inactive results; i = inactive; u = inconclusive; x = no result given; + = active, no number. Unless noted, no stated cut-off is given here; in the data, active means inhibition above about 27%; inactive means the rest.

SMILES | Mtb FBA inh | GDH-TPI counter-1 | Rv3671c protease | RecA splice inh | Vc quorum ag | Mtb UGM inh | Mtb FBA confirm | GDH-TPI counter-2
CCCOc1ccc2cc(C(=O)NCc3ccccc3)c(=O)oc2c1 | 44* | 8 | -4 | -1 | -1 | -2 | 50* | 39*
O=C(c1cc2c(s1)CCCC2)N1CCN(c2ccccc2)CC1 | 34* | -1 | 1 | 3 | i | 0 | 84* | 67*
COc1ccc(-c2cc3nc4ccccc4n3c(N)c2C#N)cc1 | 41* | 30 | -18 | -1 | 0 | 4 | + | +
S=C(NCCc1ccccc1)N/N=C/c1cccs1 | 1 | 21 | -15 | -3 | i | 1 | x | x
CC1(C(=O)NCC2CC2)Cc2c(-c3ccccc3)ccnc2O1 (stereo unspecified) | 0 | -6 | x | x | 2 | x | x | x
COCCn1nnnc1CN(Cc1ccco1)Cc1cc2cc3c(cc2[nH]c1=O)OCO3 | 48* | 22 | -6 | -12 | 0 | 1 | + | +
Cc1cc(=O)oc2cc(OCC(O)Cn3ccnc3)ccc12 (stereo unspecified) | 43* | 27 | 7 | 0 | 0 | 0 | 10 | -1
CCCCNC(=S)N(CCCN(C)C)Cc1cc2cc3c(cc2[nH]c1=O)OCO3 | 22 | 26 | 3 | -5 | -1 | 0 | x | x
CCOC(=O)c1c(-c2ccccc2)oc2ccc(OCC(O)CNCCN(C)C)cc12 (stereo unspecified) | 42* | 7 | -2 | -4 | 1 | -1 | 1 | -1
O=C(COc1cc(Cl)c(Cl)cc1Cl)NCCN1CCOCC1 | -1 | 0 | 3 | -1 | i | -2 | x | x
CCOc1ccc(-c2nc(C#N)c(NCc3ccc4c(c3)OCO4)o2)cc1 | 26 | 4 | 11 | 1 | x | -4 | x | x
COc1cc2c(cc1OC)C(c1ccc(-c3cc(Cl)ccc3Cl)o1)=NCC2 | 0 | 14 | -4 | 6 | i | 1 | x | x
Cc1cc(OC(C)C(=O)NCC(O)c2ccccc2)c2c(C)c(C)c(=O)oc2c1 (stereo unspecified) | 50* | 11 | 5 | 4 | i | 1 | 73* | 45*
c1coc(-c2cnc3ccccc3n2)c1 | 106* | 16 | x | x | -5 | x | 69* | 46*
CN(CC(=O)Nc1cc(Cl)cc(Cl)c1)Cc1cccs1 | -3 | -5 | -2 | 11 | i | 2 | x | x
CCOC(=O)C1CC(c2ccccc2)=NN1c1ccccc1 (stereo unspecified) | 72* | 23 | x | x | i | x | 35* | 28*
Cc1cccc(/C=C/C(=O)c2ccc([N+](=O)[O-])o2)c1 | 3 | 29 | -9 | -1 | i | 4 | x | x
Cc1ccc(NS(=O)(=O)c2ccc(C(=O)N3CC(C)CC(C)C3)cc2)cc1 (stereo unspecified) | 2 | 9 | -2 | -1 | -1 | -1 | x | x
Cn1sccc1=O | 2 | -2 | 3 | x | i | -2 | x | x
Cc1ccc(-c2cc(-c3ccc(F)cc3)c(C#N)c(N)n2)o1 | 47* | 3 | -3 | -26 | 0 | 3 | + | 173*
COc1ncccc1-c1cnc2cccnn12 | 92* | 7 | x | x | -1 | x | 117* | 100*
O=C(CSc1nnc(-c2ccc(F)cc2)o1)NC1CCCC1 | 4 | -4 | x | 5 | 0 | x | x | x
CC(C)(C)c1cc(NC(=O)COC(=O)c2nccnc2N)n(-c2ccccc2)n1 | 87* | 8 | -3 | 2 | -1 | -2 | 47* | 36*
CCCN(CC(=O)Nc1ccc(Cl)cc1Cl)C(=O)/C=C/c1cc(OC)ccc1OC | 28* | 7 | -4 | -13 | i | -3 | 9 | 3
CC(=O)C(C)Oc1cc(C)cc2oc(=O)c(C)c(C)c12 (stereo unspecified) | 20 | 5 | -1 | 1 | 0 | 2 | x | x
SMILES | Mtb FBA inh | GDH-TPI counter-1 | Rv3671c protease | RecA splice inh | Vc quorum ag | Mtb UGM inh | Mtb FBA confirm | GDH-TPI counter-2
CCOc1ccc(N(CC(=O)Nc2c(C)cccc2C)S(=O)(=O)c2c(C)[nH]c(=O)[nH]c2=O)cc1 | 91* | 17 | -4 | -1 | i | -1 | 85* | 53*
COc1ccccc1NS(=O)(=O)c1ccc2oc(N)nc2c1 | -9 | 2 | -1 | -2 | 0 | 3 | x | x
CCOC(=O)C1=CCN(S(=O)(=O)c2ccccc2F)C1c1cccc(C)c1 (stereo unspecified) | 1 | x | x | x | x | x | x | x
CCc1ccc(C(C(=O)NC2CCCC2)N(CCOC)C(=O)CCC(=O)Nc2cc(C)on2)cc1 (stereo unspecified) | 2 | 1 | 6 | 2 | 0 | 0 | x | x
CCOC(=O)c1[nH]c2ccc(OC)cc2c1NC(=O)CN1CCSCC1 | 44* | 7 | 6 | x | 8 | 3 | 68* | 52*
N#Cc1nc(-c2ccco2)oc1NCc1ccc(F)cc1 | 40* | 3 | 3 | 1 | i | 1 | 103* | 84*
COc1ccc(C(=O)NCCS(=O)(=O)N2CCOCC2)cc1 | 0 | -7 | -1 | -2 | 0 | 2 | x | x
Cc1ccccc1N(C(=O)c1snc(C(N)=O)c1N)C(C(=O)NCC1CCCO1)c1ccc(F)cc1 (stereo unspecified) | 55* | 0 | 0 | -4 | 0 | 2 | 3 | 0
COC(=O)c1ccc(-c2ccc(CNCC(O)c3ccccc3)o2)cc1 (stereo unspecified) | 36* | 14 | 8 | 6 | -1 | 1 | 126* | 106*
O=c1c(-c2nnc(SCc3ccc(Cl)cc3Cl)o2)cccn1Cc1ccccc1 | 52* | 20 | -17 | 3 | i | 0 | 43* | 23*
CCCN(C(=O)c1ccc(N(C)S(=O)(=O)c2ccc(C)cc2)cc1)C1CCS(=O)(=O)C1 (stereo unspecified) | 1 | 3 | 3 | -1 | 6 | 3 | x | x
CCCCc1cc(=O)oc2cc(C)cc(OC(C)C(=O)NCC3CCC(C(=O)O)CC3)c12 (stereo unspecified) | 79* | 7 | -4 | x | -1 | 0 | 1 | -5
Cc1noc(C)c1COC(=O)CCOc1ccccc1 | 4 | 1 | -15 | 1 | 6 | 3 | x | x
COc1ccc(Cl)cc1-c1cc(C(=O)NCc2ccco2)[nH]n1 | 0 | 5 | x | x | i | x | x | x
Cc1sc2ncnc(N3CCN(C(=O)c4ccco4)CC3)c2c1C | 1 | -1 | -8 | -6 | -2 | -1 | x | x
C/C(=N\NC(=O)CCC(=O)NCc1ccccc1)c1ccc([N+](=O)[O-])cc1 | -1 | 8 | 2 | x | -6 | x | x | x

From PubChem
